These results are taken from PubChem BioAssay (NCATS).

One assay concerns CRL-7250. The assay is described as follows: Cytotoxic Profiling of Annotated Libraries Using Quantitative High-Throughput Screening (AID 1296008). For max response: % is set by controls: 0 for no effect and ±100 for the full control effect. Note: potency is the fitted concentration of half-maximal effect. The conditions noted are these: Five cell lines viability, CellTiter-Glo ATP luminescence, 48-72 h; max response: stronger effect = lower value. The essentials:
(§1)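 Cells exposed to compounds for 48 or 72 hr at 37 degrees Celsius. Viability read as ATP-coupled luminescence with CellTiter-Glo after 10 min at room temperature.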

Assay [1] relates to HaCat. The description is as above. The conditions noted are these: Five cell lines viability, CellTiter-Glo ATP luminescence, 48-72 h; max response: stronger effect = lower value. In short, it runs like this: as §1
On the technique in general: Cellular ATP, detected with luciferase, serves as a proxy for viable cell number.

The subject of a further assay is KB-3-1. The assay is described as above. The conditions noted are these: Five cell lines viability, CellTiter-Glo ATP luminescence, 48-72 h; max response: stronger effect = lower value. The essentials: as §1
The test system of a further assay is NIH3T3. The description is as above. The conditions noted are these: Five cell lines viability, CellTiter-Glo ATP luminescence, 48-72 h; max response: stronger effect = lower value. The essentials: as §1
The subject of assay [2] is HACAT. In words: qHTS assay to identify novel small-molecules to repurpose for Merkel cell carcinoma treatment (AID 1296009). The conditions noted are these: MCC and control cell lines, CellTiter-Glo viability, 72 h; at 44.8 µM (top of the series) unless noted. The essentials:
(§2)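 Cells were incubated with compound for 72 hr at 37 degree celsius before CellTiter-Glo addition. Luminescence was normalized with no-cell wells as full cytotoxicity and DMSO as baseline.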
(In general: Quantitative high-throughput screening tests each substance at several concentrations.)

The subject of another assay is HEK293T. The assay is described as above. The conditions noted are these: MCC and control cell lines, CellTiter-Glo viability, 72 h; at 44.8 µM (top of the series) unless noted. The essentials: as §2
The next assay has as its system MCC-13. The assay is described as above. The conditions noted are these: MCC and control cell lines, CellTiter-Glo viability, 72 h; series mostly up to 46 µM. The essentials:
as §2

In the next assay the test system is HEK293. The assay is described as follows: Cytotoxic Profiling of Annotated Libraries Using Quantitative High-Throughput Screening (AID 1296008). For max response: % is set by controls: 0 for no effect and ±100 for the full control effect. Note: potency is the fitted concentration of half-maximal effect. The conditions noted are these: Five cell lines viability, CellTiter-Glo ATP luminescence, 48-72 h; max response: stronger effect = lower value. The essentials: as §1
Another assay deals with P93_24. The assay is described as follows: qHTS profiling for inhibitors of Plasmodium falciparum proliferation (AID 504749).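 Note: 0% = DMSO vehicle and full inhibition = artemisinin control.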 The conditions noted are these: P. falciparum in erythrocytes, SYBR Green DNA, 72 h; series mostly up to 28.7 µM. In short, it runs like this: (§3)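 Readout was DNA-dye fluorescence from lysed cultures, ex 485/em 535 nm. Parasitized red cells had grown 72 h with compound; data scaled between 0.29 uM artemisinin and DMSO wells and corrected using vehicle-only plates.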

The next assay deals with P94_40. Described as above. The conditions noted are these: P. falciparum in erythrocytes, SYBR Green DNA, 72 h; series mostly up to 28.7 µM. The essentials:
as §3

In a further assay the test system is PAD. The description is as above. The conditions noted are these: P. falciparum in erythrocytes, SYBR Green DNA, 72 h; series mostly up to 28.7 µM. In short, it runs like this: as §3
The test system of the next assay is PC15. Described as above. The conditions noted are these: P. falciparum in erythrocytes, SYBR Green DNA, 72 h; series mostly up to 28.7 µM. The essentials:
as §3

Another assay has as its system PC26. The assay is described as above. The conditions noted are these: P. falciparum in erythrocytes, SYBR Green DNA, 72 h; series mostly up to 28.7 µM. The essentials:
as §3

A further assay deals with PC49. The assay is described as above. The conditions noted are these: P. falciparum in erythrocytes, SYBR Green DNA, 72 h; series mostly up to 28.7 µM. The essentials:
as §3

Another assay has as its system SC27B. Described as above. The conditions noted are these: P. falciparum in erythrocytes, SYBR Green DNA, 72 h; series mostly up to 28.7 µM. The essentials:
as §3

The next assay relates to TAB109. Described as above. The conditions noted are these: P. falciparum in erythrocytes, SYBR Green DNA, 72 h; series mostly up to 28.7 µM. In short, it runs like this: as §3
A further assay relates to TAB113. The assay is described as above. The conditions noted are these: P. falciparum in erythrocytes, SYBR Green DNA, 72 h; series mostly up to 28.7 µM. In short, it runs like this: as §3
In a further assay the test system is TAB165. The description is as above. The conditions noted are these: P. falciparum in erythrocytes, SYBR Green DNA, 72 h; series mostly up to 28.7 µM. The essentials:
as §3

Another assay concerns W2. The description is as above. The conditions noted are these: P. falciparum in erythrocytes, SYBR Green DNA, 72 h; series mostly up to 28.7 µM. In short, it runs like this:
as §3

Where “and” joins values, the source holds several entries; their conditions need not be identical. Equal entries are not always repeated. Results filed as inconclusive are left out. A number with no mark means an inactive call. Calls of active or inactive are those of the source. Calls come from the whole dose curve; as a rule, active = well fitted inhibition curve with a large enough effect; inconclusive = small, poorly fitted or top-dose-only effect; inactive = flat fitted curve, though single readings scatter.
Note: nearly all actives have a fitted effect of over 60% in size.

`CCC(=O)OC1CCC2C3CCC4=CC(=O)CC[C@@]4(C)C3CC[C@]12C` (some centres undefined): the values for the max response in the assay with CRL-7250 and with NIH3T3 were -4.7% and 4.81%, respectively. Besides, the result in the assay with HaCat [1], with KB-3-1, with HACAT [2] and in the assay with HEK293T was inactive. Moreover, the Potency entry in the assay with MCC-13 was “inactive”.
In the case of `OCCCBr`, the max response was -6.12% with CRL-7250, -13% with HaCat [1], -26.3% with KB-3-1 and -4.76% with NIH3T3. Further, the outcome with HEK293T was “inactive [at 92 µM]”. Moreover, the Potency result in the assay with MCC-13 is “inactive”.
Take `O=C(Oc1ccc([N+](=O)[O-])cc1)N1CCC(C(O)(c2ccc3c(c2)OCO3)c2ccc3c(c2)OCO3)CC1`: the Potency in the assay with CRL-7250 is 13200 nM (active). For the same molecule, the max response with HaCat [1] was -5.43%; with KB-3-1, 5.68% and 6.78%. In addition, the molecule was classed as inactive in the assay on HaCat [1], in the assay on NIH3T3 and in the assay with HACAT [2]. The Potency result in the assay on MCC-13 was “inactive”.
In the case of `C/C=C(/C)C(=O)O[C@H]1C(C)=C2[C@H]([C@@H]1OC(=O)CCCCCCC)[C@@](C)(OC(C)=O)C[C@H](OC(=O)CCC)[C@@]1(O)[C@H]2OC(=O)[C@@]1(C)O`, the Potency in the assay on CRL-7250 was 41.1 nM (active); in the assay with HEK293, 29.1 nM (active); in the assay on KB-3-1, 46.1 nM (active); in the assay on NIH3T3, 51.7 nM (active).
Regarding `COc1ccc2c(c1)[C@]13CCCCC1C(C2)N(C)CC3` (some centres undefined), the values for the max response in the assay with CRL-7250, in the assay with HaCat [1] and in the assay on KB-3-1 were 4.77%, -2.03% and 9.18%, respectively. Further, the outcome in the assay with NIH3T3 and in the assay with HEK293T was inactive. Also, the Potency result in the assay with MCC-13 is “inactive”.
For `C1=C2CCCN[C@H]2[C@@H]2C[C@H]1[C@@H]1CCCCN1C2`, the max response was -2.39% with CRL-7250 and 9.36% in the assay with KB-3-1. Also, the call in the assay on HaCat [1], in the assay with NIH3T3 and with HACAT [2] was inactive. Further, the Potency result with MCC-13 is “inactive”.
For `CO[C@H]1CCC(O[C@H]2C[C@H]([C@]3(C)CC[C@]4(C[C@H](O)[C@@H](C)[C@@H]([C@@H](C)C=C(C)C(=O)[C@H](C)C[C@H](C)C(=O)O)O4)O3)O[C@]3(O[C@@H]([C@H]4O[C@@](O)(CO)[C@H](C)C[C@H]4C)C[C@H]3C)[C@H]2C)O[C@H]1C` (some centres undefined), the Potency in the assay with CRL-7250 is 1050 nM (active). For the same molecule, in the assay with HaCat [1], the max response was -21.4%.
As for `COc1ccc(CC2NCCc3cc(OC)c(OC)cc32)cc1OC` (centres undefined), the max response is -3.56% in the assay on CRL-7250, -3.69% in the assay on KB-3-1 and -2.7% in the assay on NIH3T3. The molecule was classed as inactive in the assay with HaCat [1] and in the assay with HACAT [2]. Moreover, the Potency result in the assay on MCC-13 was “inactive”.
In the case of `CCN(CC)C(=O)c1ccc(C2=CC3(CCNCC3)Oc3cccc(O)c32)cc1`, the max response with CRL-7250 was 3.09% and -1.02%; in the assay on HaCat [1], -0.307%; in the assay on KB-3-1, 5.76% and 9.58%; in the assay with NIH3T3, 0.128%. Also, the call in the assay with HaCat [1], with NIH3T3 and with HACAT [2] was inactive. Moreover, the Potency result in the assay on MCC-13 was “inactive”.
Regarding `CCCCCCCCCC(CC)c1ccc(S(=O)(=O)O)cc1` (centres undefined), the Potency entry with P93_24, with P94_40, with PAD, in the assay on PC15, in the assay on PC26 and with PC49 was “inactive” in each case. The Potency result in the assay on SC27B, in the assay with TAB109, with TAB113, with TAB165, in the assay with W2 and in the assay with MCC-13 was “inactive” in each case. Besides, the max response was -1.12% with CRL-7250; -1.21% and -21.2% in the assay with KB-3-1; -1.31% in the assay on NIH3T3. Besides, the result with HaCat [1] was inactive. Further, the outcome with HACAT [2] was “inactive [at 92 µM]”.
